# Measurements reported in PubChem BioAssay AID1209 (Sanford-Burnham Center for Chemical Genomics, 2008).
# The campaign covered roughly 190,000 compounds. About 810 (0.43%) were called active. The entries come from a sample that favours actives as a whole. Unmarked numbers belong to inactive results. Rule as the data show it: active = inhibition above about 50%; inactive = the rest.
# Molecular target: Mannose-6-phosphate isomerase (Homo sapiens) (UniProt P34949)
# Experiment: MPI enzyme activity inhibition – biochemical, fluorescence intensity, coupled assay, primary screen (AID 1209);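 also: plate controls were DMSO vehicle for no effect and wells lacking substrate for full effect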
# Conditions: purified PMI enzyme, at 20 µM, hits give high values
# Sequence of Mannose-6-phosphate isomerase (Homo sapiens) (P34949 whole entry, looked up): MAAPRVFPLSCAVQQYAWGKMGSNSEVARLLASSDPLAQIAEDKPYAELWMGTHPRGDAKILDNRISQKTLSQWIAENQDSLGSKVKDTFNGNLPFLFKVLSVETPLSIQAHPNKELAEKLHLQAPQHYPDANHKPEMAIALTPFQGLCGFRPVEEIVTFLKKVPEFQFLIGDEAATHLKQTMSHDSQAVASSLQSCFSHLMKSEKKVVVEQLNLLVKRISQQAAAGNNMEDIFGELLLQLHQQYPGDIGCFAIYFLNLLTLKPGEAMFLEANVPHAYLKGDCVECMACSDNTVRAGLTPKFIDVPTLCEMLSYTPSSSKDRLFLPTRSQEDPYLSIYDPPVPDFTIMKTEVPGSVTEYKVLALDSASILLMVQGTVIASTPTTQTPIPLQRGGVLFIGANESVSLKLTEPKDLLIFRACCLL
row,SMILES,inhibition
1,O=C(CCN1C(=O)C2CC=CCC2C1=O)N1CCN(c2ccccn2)CC1 (stereo not drawn),-3.3%
2,Cc1csc(NC(=O)c2cc(C)oc2C)n1,-8.4%
3,O=c1[nH]nc(CNc2ccc(Cl)cc2Cl)c2ccccc12,-11.9%
4,CSC1=C(C#N)C(c2ccc3c(c2)OCO3)C2=C(CCCC2=O)N1 (stereo not drawn),-3%
5,CC(=O)c1ccc(NC(=S)N2CCN(c3cccc(Cl)c3)CC2)cc1,-6.5%
6,CN1C(=O)/C(=C/C=C2/CCCN2C)N(C)C1=S,35.8%
7,COc1ccc(-c2oc3c(CC=C(C)C)c(O[C@@H]4O[C@H](CO)[C@@H](O)[C@H](O)[C@H]4O)cc(O)c3c(=O)c2O[C@@H]2O[C@@H](C)[C@H](O)[C@@H](O)[C@H]2O)cc1,5.6%
8,CCCn1c(SCC(=O)Nc2cc(S(=O)(=O)N3CCOCC3)ccc2OC)n[nH]c1=O,-2%
9,CCOC(=O)c1c(-c2cccs2)csc1NC(C)=O,7.1%
10,CC(C)(C)C(=O)CSc1nc2c(c(-c3cccs3)c1C#N)CCC2,-25.9%
11,Oc1ccc(-c2csc(-c3ccccc3)n2)cc1O,62.6% (active)
12,CCOc1ccc(NS(=O)(=O)c2ccc(NC(=S)NC(C)=O)cc2)cc1,4.1%
13,Cc1cccc(Nc2ncnc3c2cnn3C)c1,10.3%
14,COc1ccc(CC2(C)OC(c3ccc(Cl)cc3)=NN2C(C)=O)cc1 (stereo not drawn),19%
15,Oc1cccc(/C=N/Nc2cc(N3CCCC3)nc(N3CCCC3)n2)c1,41.2%
16,COc1ccc(C2(O)CCN(C(=O)c3c(F)cccc3F)CC2)cc1,2.8%
17,Cc1nn(C)c(C)c1N1C(=O)c2cccc3c(N)ccc(c23)C1=O,6%
18,O=C(c1ccc(F)cc1)c1c[nH]c(C(=O)NCCCN2CCOCC2)c1,4.5%
19,COc1ccc(N=C2SC(C(=O)N3CCN(c4ccccc4)CC3)CC(=O)N2C)cc1 (stereo not drawn),5%
20,CC(=O)n1cc(C(C[N+](=O)[O-])SCCN)c2ccccc21 (stereo not drawn),6.6%
21,Cc1ccn2c(=O)cc(C)nc2c1,4.8%
22,CCOC(=O)c1c(C)oc2c1c(C=NC1CCS(=O)(=O)C1)c(O)c1ccccc12 (stereo not drawn),76.1% (active)
23,O=C(Cc1cnn(-c2ccccc2)c1)c1ccc(O)c(O)c1O,70.8% (active)
24,Cc1oc2c(C)c(O)ccc2c(=O)c1-c1cnn(-c2ccccc2)c1,-14.8%

row,SMILES,inhibition
1,O=C(OCc1cnc(Cl)s1)c1cccc(Cl)c1,10.3%
2,CCC(C)C(=O)N1c2ccccc2C(=C2SC(C(=O)OC)=C(C(=O)OC)S2)C(=S)C1(C)C (stereo not drawn),63.8% (active)
3,COC(=O)Cn1c(=O)n(CCc2ccccc2)c(=O)c2c3c(sc21)CCCC3,23%
4,COc1ccc(-c2[nH]c3ccccc3c2SCCNC(=O)c2ccccc2)cc1,7.4%
5,COc1cc(-c2nnc(-c3cc(OC)c(OC)c(OC)c3)o2)cc(OC)c1OC,7.6%
6,Cc1ccc(C)c(C(=O)COC(=O)c2cc(Cl)nc3ccccc23)c1,12.6%
7,COc1ccc(/C(N)=N/OC(=O)CSc2ccc(C)cc2)cc1OC,14.6%
8,Cc1ccc(SCCC(=O)NCCSCc2ccco2)cc1,7.9%
9,Cc1c(Nc2cc(N3CCOCC3)c3nonc3c2[N+](=O)[O-])c(=O)n(-c2ccccc2)n1C,19.4%
10,COc1cc(CNc2ccc(N3CCCC3)cc2)ccc1OCc1ccccc1F,29.9%
11,CCOC(=O)N1CCC(NC(=O)CCC(=O)N2CC(C)Oc3ccc(Cl)cc32)CC1 (stereo not drawn),19.2%
12,Cc1ccc(C)c(NC(=S)N(Cc2ccc(Cl)cc2)Cc2ccc(C(=O)O)cc2)c1,-4.3%
13,CCNS(=O)(=O)c1ccc(NC(=S)NCc2ccco2)cc1,35.3%
14,CN1C(=O)/C(=C/c2ccc(-c3ccccc3[N+](=O)[O-])o2)SC1=Nc1ccc(Cl)c(C(=O)O)c1,3%
15,Cc1c(C(=O)N/N=C/c2ccc(-c3ccccc3[N+](=O)[O-])o2)sc(N)c1C#N,55.1% (active)
16,Cc1ccc2c(C(=O)CN3CCN(c4ccccc4)CC3)c(C)[nH]c2c1,-4.7%
17,CCOC(=O)c1sc(N)c(C(=O)Nc2ccccc2)c1C,44.4%
18,O=C(NCc1ccco1)c1cnn2c1NC(c1ccc(Br)cc1)CC2C(F)(F)F (stereo not drawn),27%
19,Cc1cc(NC(=O)CSc2ncnc3ccccc23)no1,15.8%
20,CCOc1cc(Cl)c(NC(=O)c2ccco2)cc1OCC,10.1%
21,CN(C)c1cc(N/N=C/c2ccc(Cl)cc2)nc(N(C)C)n1,67.4% (active)
22,S=C(NCC1CCCO1)Nc1cccc(Cl)c1 (stereo not drawn),-4.4%
23,CCOC(=O)c1sc(N)c(C(=O)Nc2ccccc2OC)c1C,60.2% (active)
24,Cc1noc(C(=O)Nc2c(C)n(C)n(-c3ccccc3)c2=O)c1Cl,-5.9%
